Consider eleven substances from ChEMBL document CHEMBL1201862, “PubChem BioAssay data set” (2004).

Hit rate of the full screen: of about 57,000 sequences, about 4,000 (7%) were called active. Rule as the data show it: active = GI50 up to about 1.1 µM and inactive = higher. The list is a sample of the results. Potency and affinity values are given separately.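 Results reflect a 48-hour exposure of cells in 96-well plates to compound at five concentrations. GI50 = concentration required for 50% inhibition of growth.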

In the experiment the test system is M14. Nature of the experiment: NCI tumour cell line growth inhibition, 48 h.
For the substance “mu-(1,7-nanodiamine-N,N')bis-(cis-aminedichloroplatimum (II)), CHEMBL2146215”, the GI50 was 7.78 µM.
As to “cis-Bis[[(trimethylsilyl)methyl]amino]tetrachloroplatinum(IV), CHEMBL2146191”, the GI50 came to 3.5 µM.
For the substance “[Bis(aminomethyl)dimethylsilane]dichloroplatinum (II), CHEMBL2146201”, the GI50 is 22.9 µM.
Then “[Bis(aminomethyl)diethylsilane]tetrachloroplatinum(IV), CHEMBL2146203”, with 1.38 µM.
The value for “[Bis(aminomethyl)tetramethylenesilane]dichloropaltinum(II), CHEMBL2146205” was 13.5 µM.
Take “[Bis(aminomethyl)ethylmethylsilane]tetrachloroplatinum(IV), CHEMBL2146192”: the GI50 stood at 2.68 µM.
Regarding “[Bis(aminomethyl)tetramethylenesilane]tetrachloropaltinum(IV), CHEMBL2146189”, the GI50 amounted to 6.11 µM.
The value for CISPLATIN, CHEMBL11359 was 1.95 µM; that for “[Bis(aminomethyl)dimethylsilane]tetrachloroplatinum(IV), CHEMBL2146190” was 7.45 µM.
Substance “[Bis(aminomethyl)pentamethylenesilane]tetrachloropaltinum(IV), CHEMBL2146204” showed a GI50 of 2.13 µM.
The substance “[Bis(aminomethyl)pentamethylenesilane]dichloropaltinum(II), CHEMBL2146202” had a GI50 of 1.92 µM.
